According to PubChem BioAssay AID743311 (Broad Institute, 2014):
Potency and affinity values are given separately. Active and inactive are the calls of the source. A call without a number means that no potency is given here. The rule behind the calls is not given here.

Test: toxicity to HepG2 liver cells – cell-based, plate reader, dry powder, set 6, cytotoxicity control, dose response (AID 743311)
Settings: series mostly up to 26 µM

SMILES | outcome
CS(=O)(=O)c1ccc(OCCn2cnc3ccccc32)cc1 | inactive
c1ccc2c(c1)ncn2CCOc1ccc2c(c1)CCC2 | inactive
COc1ccc(OCCn2cnc3ccccc32)cc1 | inactive
Cc1ccc(OCCn2cnc3cc(C)c(C)cc32)cc1 | inactive
Fc1cccc2c1[nH]c(=S)n2CCOc1ccccc1 | inactive
COc1cc(C)ccc1OCCn1cnc2ccccc21 | inactive
Cc1ccccc1OCCn1cnc2ccccc21 | inactive
Cc1ccc2c(c1)[nH]c(=S)n2CCOc1ccccc1 | inactive
COCc1nc2ccccc2n1CCOc1ccc(C(C)(C)C)cc1 | inactive
Fc1ccc(OCCn2c(=S)[nH]c3ccccc32)cc1 | inactive
COc1cccc(OCCn2cnc3ccccc32)c1 | inactive
CCc1nc2ccccc2n1CCOc1ccccc1 | inactive
Cc1ccc(C(C)C)c(OCCn2c(=O)[nH]c3ccccc32)c1 | inactive
CCCc1nc2ccccc2n1CCOc1ccccc1 | inactive
CC(C)c1ccccc1NCCn1c(=S)[nH]c2ccccc21 | inactive
Clc1ccc(OCCn2cnc3ccccc32)c(Cl)c1 | inactive
Cc1ccc(OCCn2cnc3ccccc32)c(C(C)C)c1 | inactive
Clc1ccccc1OCCn1cnc2ccccc21 | inactive
CC(C)Oc1ccc(OCCn2cnc3ccccc32)cc1 | inactive
Cc1cccc(OCCn2c(=S)[nH]c3ccccc32)c1 | inactive
